Compound activity: PubChem BioAssay, National Center for Advancing Translational Sciences (NCATS)
Cruzain noTriton = blocks cruzain activity in detergent-free assay | P25779 | actives 2.3% (n = 200,000) | Potency, µM, without a hit: max response, negative = inhibition, actives largely listed as inhibitors | AID 1476 | purified cruzain, Z-FR-AMC fluorescence, no detergent;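 further: plate controls were enzyme without inhibitor for no effect and buffer without enzyme for full effect; nearly all actives have a fitted effect of over 40% in size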
Target sequence (P25779 123-467 limits assumed): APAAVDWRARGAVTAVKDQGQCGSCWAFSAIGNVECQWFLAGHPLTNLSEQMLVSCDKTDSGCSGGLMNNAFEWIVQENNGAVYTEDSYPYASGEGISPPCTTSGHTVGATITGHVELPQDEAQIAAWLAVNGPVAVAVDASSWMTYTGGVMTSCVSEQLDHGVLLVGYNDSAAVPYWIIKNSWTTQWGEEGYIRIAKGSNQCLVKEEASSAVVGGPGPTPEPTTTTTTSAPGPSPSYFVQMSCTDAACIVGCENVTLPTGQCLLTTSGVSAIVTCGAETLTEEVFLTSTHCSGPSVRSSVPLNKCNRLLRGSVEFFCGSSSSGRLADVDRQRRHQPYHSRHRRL
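Purified cruzain at 1.5 nM, pre-incubated 15 min with compound at room temperature in 100 mM sodium acetate pH 5.5, 5 mM DTT, 0.00005% Triton X-100. Reaction started with 2 uM Z-FR-AMC; AMC fluorescence increase over 60 s gives rate.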
Cruzain inh Det = blocks cruzain activity in presence of Triton detergent. P25779. purified cruzain, Z-FR-AMC fluorescence, 0.01% Triton. actives 0.43% (n = 200,000). Potency, µM, inactives show max response, negative = inhibition, actives largely listed as inhibitors;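 further: plate controls were neutral wells for no effect and buffer without enzyme for full effect; nearly all actives have a fitted effect of over 40% in size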
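Read-out: AMC fluorescence (360 nm excitation, 450 nm emission), four reads over 2 min, first-to-third difference used. Conditions: cruzain 1.5 nM, Z-FR-AMC 2 uM, pH 5.5 acetate, 5 mM DTT, 0.01% Triton X-100.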
Active calls of the source: *; ? = inconclusive. Only some compounds are listed: those with a hit (about 2.4% of all), similar ones and a draw of the others. The call rests on the fitted dose curve; in most records, active means well fitted curve in the direction sought with a large enough effect; inconclusive means small, poorly fitted or top-dose-only effect, or another doubt; inactive means no such curve, though single readings can be large; an effect the other way counts as inactive or inconclusive. Potency means the concentration at half of the fitted maximal effect.

SMILES	Cruzain noTriton	Cruzain inh Det
O=C(/C=C/c1ccc(Cl)cc1Cl)c1nc2ccccc2[nH]1	7.9µM*	4%
COc1cccc(C(=O)c2sc(Nc3ccc(C)cc3C)c(S(=O)(=O)c3ccccc3)c2N)c1	7.9µM*	-4%
Cc1ccc(C(=O)NNC(=O)CSc2nnc3c(n2)[nH]c2ccc(C)cc23)cc1	?	2%
O=C(OCc1nc2scc(-c3ccccc3)c2c(=O)[nH]1)c1cc(Cl)ccc1[N+](=O)[O-]	32µM*	-4%
COc1ccccc1CNC(=O)CN1C(=O)COc2ccc(S(=O)(=O)N3CCC(C)CC3)cc21	14%	-3%
COc1ccc(/C=C2\N=C(C)N(c3ccc(C(=O)O)cc3)C2=O)cc1OC	-8%	-10%
O=C(Nc1ncc(Cc2cc(Cl)ccc2Cl)s1)c1ccc([N+](=O)[O-])cc1	13µM*	4%
O=C(Nc1ncc(S(=O)(=O)c2ccc([N+](=O)[O-])cc2)s1)c1ccc2ccccc2c1	20µM*	0%
CCN(CC)Cc1c(O)ccc2c(C)c(CC(=O)OC)c(=O)oc12	?	25µM*
CCN(CC)CCNC(=O)c1ccc2c(c1)N(Cc1ccccc1)C(=O)c1ccccc1S2=O (configuration not stated)	-11%	4%
Cc1ccc(-c2cc(C(=O)OCC(=O)Nc3ncc(C(F)(F)F)cc3Cl)c3ccccc3n2)cc1	?	-3%
CCn1cnc2c(Nc3cccc(Cl)c3)nc(N[C@@H]3CCCC[C@@H]3N)nc21	9%	-4%
COC(=O)C1=C(C)OC(N)=C(C#N)C1c1ccc(OC)c(OC)c1OC (configuration not stated)	-1%	-2%
COc1cc(OC)c(OC)cc1CN1CCc2nc(Nc3ccc4c(c3)OCCO4)ncc2C1	-2%	-2%
O=S(=O)(c1ccccc1)c1nnn2c1nc(Nc1ccccc1)c1cc(Cl)ccc12	7%	1%
COc1ccccc1NS(=O)(=O)c1cc(NC(=O)Nc2cccc(C)c2)ccc1N1CCCCC1	5µM*	-2%
Cc1ccc2nc(C3CCCN(C(=S)Nc4cccc(C)c4C)C3)[nH]c2c1 (configuration not stated)	16µM*	14µM*
N#C/C(=C\c1cc(Br)c(O)c(Br)c1)c1nc2ccccc2c(=O)[nH]1	3%	-2%
O=S(=O)(NCC(c1ccco1)N1CCN(c2ccc(F)cc2)CC1)c1cc(F)ccc1F (configuration not stated)	17%	1%
Cc1ccccc1NC(=S)NC(=O)c1cc(-c2ccccc2)nc2ccccc12	?	0%
CCOC(=O)c1c(NC(=O)C2=C(C)NC(=S)NC2c2ccc(F)cc2F)sc(C)c1C (configuration not stated)	?	-4%
COc1ccc2nc(-c3ccco3)c(-c3ccco3)nc2c1	4µM*	11µM*
CCOc1cc(N(CC)CC)ccc1/C=C(/C#N)c1nc2ccccc2[nH]1	32µM*	-2%
COc1ccc2c(c1)CC/C(=C/c1ccco1)C2=O	20µM*	22µM*
CS(=O)(=O)Nc1nnc(SCC(=O)Nc2cccc([N+](=O)[O-])c2)s1	9%	-5%
SMILES	Cruzain noTriton	Cruzain inh Det
O=C(c1cc2sccc2n1Cc1ccccc1)N1CCc2ccccc21	?	-3%
COc1ccc(S(=O)(=O)c2c(Nc3cccc(C)c3C)sc(C(=O)c3ccccc3)c2N)cc1	6.3µM*	-3%
Cc1ccccc1OCC(=O)Nc1c(C)ccc2nsnc12	-6%	-1%
Nc1c(C(=O)Nc2ccc(Cl)cc2F)sc2nc(-c3cccs3)ccc12	25µM*	-11%
COc1ccc(-c2cc3ccccc3oc2=O)cc1NC(=O)c1ccc(Br)o1	25µM*	-21%
COc1cc(NC(=O)CSc2cc(=O)n(C)c3ccccc23)cc(OC)c1OC	-11%	0%
CCNC(=S)N/N=C1\C(=O)c2cccc3cccc1c23	?	2%
Cc1ccc(C2=NN(CC(=O)NCCc3ccc(Cl)cc3)C(=O)CC2)cc1	9%	2%
COc1cc(OC)c2c(-c3cccc(-c4ccc(OC(F)(F)F)cc4)c3)cc(=O)oc2c1	?	-2%
CCN1C(=O)c2ccccc2Sc2ccc(NC(=O)Nc3cc(C)cc(C)c3)cc21	5%	-2%
Cc1ccc(NC(=O)c2cncc(Br)c2)c([N+](=O)[O-])c1	-7%	-2%
CCOc1ccccc1NC(=O)c1c(NCc2ccc(C)o2)sc2c1CCCCC2	-12%	-7%
Cc1nc2ccc(S(=O)(=O)N(CC(=O)Nc3ccc(F)cc3F)Cc3ccccc3)cc2s1	?	-6%
CCCC1CCC(C2=N/C(=C\c3ccc(OC)c(OC)c3)C(=O)O2)CC1 (configuration not stated)	2.5µM*	1µM*
O=C(NCC(c1ccco1)S(=O)(=O)c1cccs1)c1ccccc1 (configuration not stated)	3%	-1%
COc1ccc(CNC(=O)CSc2nc(-c3ccccc3)cc(-c3cccs3)c2C#N)cc1	10µM*	4%
COc1ccc(OCCCn2cc(/C=C3/C(=N)N4C=C(C)SC4=NC3=O)c3ccccc32)cc1	25µM*	-3%
O=C(COc1ccc(Cl)cc1)Nc1cc(S(=O)(=O)N2CCCCC2)ccc1N1CCCCC1	16µM*	-2%
C[C@@]12CCC(=O)C=C1CC[C@H]1C2[C@@H](O)C[C@]2(C)[C@@H]1CC[C@@]2(O)C(=O)CO (some centres not stated)	-4%	3%
O=C(Nc1ccc(N2CCCCC2)c(Cl)c1)c1ccc(N2CCOCC2)c([N+](=O)[O-])c1	-1%	-3%
NC(=O)c1c(N)sc2c1CCCCC2	25µM*	-21%
O=C1C(Cl)=C(N2CCOCC2)C(=O)N1c1cccc(Cl)c1	13µM*	13µM*
O=C1[C@H]2[C@H]3C=C[C@@H](C4[C@H]3[C@@H]3C(=O)N(CN5CCSCC5)C(=O)[C@H]43)[C@H]2C(=O)N1CN1CCSCC1 (some centres not stated)	5%	0%
Cc1c(-c2nsc(NC(=O)c3cccs3)n2)nnn1-c1ccc(Cl)cc1	?	0%
CCOc1ccc(-c2nnc(SCC(=O)Nc3cc(F)ccc3F)o2)cc1	10µM*	-7%
SMILES	Cruzain noTriton	Cruzain inh Det
COc1ccc(/C=C\c2onc(C)c2S(=O)(=O)N2CCC(C(=O)Nc3cccc(C)c3C)CC2)cc1	-20%	-3%
O=S(=O)(Nc1nc2ccccc2nc1Nc1cccc(S(=O)(=O)N2CCCCC2)c1)c1ccccc1	16µM*	-11%
O=C1CC(SCc2nc3ccccc3[nH]2)C(=O)N1c1ccc(F)cc1 (configuration not stated)	?	-7%
N#Cc1c(-c2ccccc2)cc(C2CC2)nc1SCC(=O)c1cccs1	?	1%
CCOc1cccc(-c2nnc3sc(-c4cc(OC)c(OC)cc4OC)nn23)c1	0%	-4%
CCOc1ccc(/C=C/c2nc(C#N)c(N3CCCCCC3)o2)cc1	-21%	-3%
CC(=O)c1cc2c(cc1N/C(=N/S(=O)(=O)c1ccc(F)cc1)c1ccccc1)OCO2	-4%	1%
O=S(=O)(NCCS(=O)(=O)N1CCN(c2ccccc2F)CC1)c1ccc(Cl)cc1	8%	-2%
